The results in this text go back to PubChem BioAssay (NCI).

The structures appear in SMILES notation. The panel holds about 83,000 compounds, 20% with a hit somewhere; the sample as a whole holds those more often.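 48-hour exposure, single concentration, 96-well plates; percent growth endpoint where 0 means no net growth. Active: below 10.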 Unmarked numbers belong to inactive results. Calls of active or inactive are those of the source.

Test systems include NCI-H226 lung; NCI-H322M lung; HOP-62 NSCLC; NCI-H460 lung; NCI-H522 lung; A549/ATCC NSCLC; 786-0 renal; COLO 205 colon; DU-145 prostate; K-562 leukemia; MALME-3M melanoma; MDA-MB-231 breast; RXF 393 renal; SF-268 CNS; SF-295 CNS; SF-539 CNS; UACC-257 melanoma; M14 melanoma; HCT-15 colon.
What all share (test): NCI-60 one-dose screen, 48 h (100 = growth as untreated, 0 = no growth, -100 = all killed)
What all share (conditions): 10 µM

As for `COC(=O)C1(C)Cc2cc(OC(C)=O)c(OC(C)=O)cc2N1` (configuration not stated), the growth is 113% with NCI-H226 lung; 116% with NCI-H322M lung; 117% with HOP-62 NSCLC; 107% in the assay on NCI-H460 lung; -55.8% (active) in the assay on NCI-H522 lung; 31.6% in the assay with A549/ATCC NSCLC. Further, the growth is 103% in the assay with 786-0 renal; 53.7% with COLO 205 colon; 104% in the assay with DU-145 prostate; 16% with K-562 leukemia; 79.7% in the assay with MALME-3M melanoma; 101% with MDA-MB-231 breast. The growth with RXF 393 renal was 61.8%; with SF-268 CNS, 87.5%; in the assay with SF-295 CNS, 121%; in the assay on SF-539 CNS, 91.3%; in the assay with UACC-257 melanoma it was 19%; with M14 melanoma it was 87.3%. Also, the growth with HCT-15 colon is 35.6%.

On to `COc1ccc2c(c1)/C(=C\c1c[nH]c3ccc(OC)cc13)C(=O)N2`, for which the growth is 72.7% in the assay with NCI-H226 lung; 54.7% with NCI-H322M lung; 51% with HOP-62 NSCLC; 53.2% in the assay with NCI-H460 lung; 50.3% in the assay on NCI-H522 lung; 30.8% in the assay with A549/ATCC NSCLC. The growth was 70.9% in the assay on 786-0 renal; 63.1% with DU-145 prostate; 11.6% with K-562 leukemia; 91.8% in the assay with MALME-3M melanoma; 42.3% in the assay with MDA-MB-231 breast; 60.5% in the assay on RXF 393 renal. The growth with SF-295 CNS is 74%; with SF-539 CNS it was 74.2%; in the assay with UACC-257 melanoma it was 68.1%; with M14 melanoma, 29.8%; in the assay on HCT-15 colon it was 31.6%.

For `COc1ccc(-c2ccc3cc(C(=O)Nc4ccc(O)c(C(=O)/C=C/c5cc(OC)c(OC)c(OC)c5)c4)ccc3c2)cc1`, the growth in the assay on NCI-H226 lung was 82.5%; in the assay on NCI-H322M lung, 100%; in the assay on HOP-62 NSCLC, 114%; in the assay with NCI-H460 lung, 95.9%; with NCI-H522 lung it was 87.7%; with A549/ATCC NSCLC, 92.6%. The growth in the assay on 786-0 renal is 102%; with COLO 205 colon it was 109%; in the assay on DU-145 prostate it was 102%; with K-562 leukemia, 59%; with MDA-MB-231 breast, 85.6%; in the assay with RXF 393 renal, 93%. In addition, the growth in the assay on SF-268 CNS was 105%; in the assay on SF-295 CNS it was 101%; with SF-539 CNS, 103%; with UACC-257 melanoma it was 97.9%; in the assay with M14 melanoma, 89.1%; in the assay with HCT-15 colon, 80.4%.

With `O=C(Nc1ccncc1)C(=O)c1cn(S(=O)(=O)c2cc(Cl)cc(Cl)c2)c2ccccc12`, the growth in the assay on NCI-H226 lung was 74.2%; in the assay on NCI-H322M lung, 99.6%; with HOP-62 NSCLC it was 71.7%; with NCI-H460 lung, 87.3%; with NCI-H522 lung, 40.2%; in the assay on A549/ATCC NSCLC it was 85.3%. The growth is 72.5% with 786-0 renal; 104% in the assay on COLO 205 colon; 66.5% in the assay with DU-145 prostate; 28.5% in the assay with K-562 leukemia; 63.6% in the assay on MDA-MB-231 breast; 75% in the assay with RXF 393 renal. Further, the growth with SF-268 CNS was 94.3%; in the assay on SF-295 CNS, 38.2%; with SF-539 CNS, 61.7%; in the assay with UACC-257 melanoma, 69.8%; in the assay on M14 melanoma it was 71.5%; with HCT-15 colon, 69.5%.

For the compound `COc1cc(-c2cc(/C=C/C(=O)c3ccc(Cl)c(Cl)c3)[nH]n2)cc(OC)c1OC`, the growth in the assay with NCI-H226 lung was 81.7%; in the assay on NCI-H322M lung, 62.7%; in the assay with HOP-62 NSCLC, 75.9%; in the assay on NCI-H460 lung, 79.4%; with NCI-H522 lung, 38%; in the assay with A549/ATCC NSCLC, 88.3%. Besides, the growth with 786-0 renal is 69.7%; in the assay with COLO 205 colon it was 78%; in the assay with DU-145 prostate it was 62.4%; in the assay with K-562 leukemia, 31.9%; in the assay with MALME-3M melanoma it was 87%; in the assay with MDA-MB-231 breast, 62.3%. The growth is 67.3% in the assay on RXF 393 renal; 104% in the assay with SF-268 CNS; 141% in the assay on SF-295 CNS; 35% in the assay on SF-539 CNS; 89.7% with UACC-257 melanoma; 89.8% in the assay with M14 melanoma. Further, the growth in the assay with HCT-15 colon is 50.9%.

For the compound `COc1ccc(/C=C/C(=O)Nc2ccc(-c3nc4ccc(F)cc4s3)cc2)cc1`, the growth was 72.3% with NCI-H226 lung; 104% with NCI-H322M lung; 109% with HOP-62 NSCLC; 99.1% in the assay on NCI-H460 lung; 85.5% in the assay with NCI-H522 lung; 94% with A549/ATCC NSCLC. Further, the growth in the assay with 786-0 renal was 80.6%; in the assay with COLO 205 colon, 110%; with DU-145 prostate, 118%; in the assay with K-562 leukemia, 79.6%; in the assay with MDA-MB-231 breast it was 97%; with RXF 393 renal, 101%. Further, the growth in the assay with SF-268 CNS was 112%; with SF-295 CNS it was 95.5%; with SF-539 CNS, 111%; with UACC-257 melanoma, 94.9%; in the assay with M14 melanoma, 102%; with HCT-15 colon, 105%.

For `O=C(O)c1ccc(P(=O)(O)O)c([N+](=O)[O-])c1`, the growth in the assay with NCI-H226 lung was 94.4%; with NCI-H322M lung, 102%; in the assay on HOP-62 NSCLC, 101%; with NCI-H460 lung it was 103%; in the assay with NCI-H522 lung, 99.1%; with A549/ATCC NSCLC, 93%. The growth with 786-0 renal was 110%; with COLO 205 colon it was 112%; in the assay with DU-145 prostate, 108%; in the assay on K-562 leukemia it was 107%; in the assay with MALME-3M melanoma it was 97.7%; in the assay on MDA-MB-231 breast it was 108%. The growth with RXF 393 renal was 105%; with SF-268 CNS it was 110%; in the assay on SF-295 CNS it was 99.2%; in the assay with SF-539 CNS, 104%; in the assay on UACC-257 melanoma, 92.2%; in the assay on M14 melanoma, 114%. The growth in the assay on HCT-15 colon is 102%.

Regarding `N#Cc1c(C#N)c(SSc2c(C#N)c(C#N)c(N)n2-c2ccccc2)n(-c2ccccc2)c1N`, the growth with NCI-H226 lung was 101%; with NCI-H322M lung, 108%; with HOP-62 NSCLC, 109%; in the assay with NCI-H460 lung it was 120%; with NCI-H522 lung, 67.3%; in the assay on A549/ATCC NSCLC, 112%. Moreover, the growth was 101% in the assay on 786-0 renal; 97.4% in the assay with COLO 205 colon; 115% with DU-145 prostate; -17.7% (active) with K-562 leukemia; 95.1% in the assay on MALME-3M melanoma; 100% in the assay with MDA-MB-231 breast. Also, the growth in the assay with RXF 393 renal is 98.8%; with SF-268 CNS it was 112%; in the assay with SF-295 CNS, 115%; in the assay on SF-539 CNS, 103%; in the assay with UACC-257 melanoma, 103%; in the assay on M14 melanoma, 115%. Moreover, the growth with HCT-15 colon was 102%.
